ADAM17 inh: ADAM17 inhibition, QFRET primary screen | recombinant ADAM17, EDANS/DABCYL FRET peptide cleavage | inhibition, % at 6.95 µM | hit rate 0.83% among 370,000;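 active = inhibition above the mean of compounds lying between control limits plus 3 SD, set per campaign, cut at about 8.5% in these data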
ADAM10 inh: inhibitors of human ADAM10; hit rate 0.62% among 370,000; O14672; recombinant ADAM10, EDANS/DABCYL FRET peptide cleavage, 3 h; inhibition, % at 7 µM;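 active = inhibition above a per-campaign cutoff equal to the mean of compounds falling between control-based bounds plus 3 SD, cut at about 20% in these data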
rRNA inh HTS: inhibits bacterial ribosomal RNA function over humanized ribosomes; GFP signal change (wild-type ribosome), % (concentration not given with the values); AID 720706; hit rate 1.6% among 350,000; E. coli WT GFP vs humanized-ribosome RFP mutants, fluorescence, 24 h; hits give low values; DMSO median 0, no signal -100;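 active = significant combined selectivity score with lowered wild-type GFP, culture density cut under 30%, mutant RFP and density less affected; inactive = any of these conditions unmet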
FGF22 binding: FGF22 (human) thermal shift binding; recombinant FGF22 thermal shift, SYPRO orange fluorescence; percent of sucrose octasulfate shift, DMSO zero; activity (Tm shift, normalised), % at 9.99 µM; hit rate 1.5% among 340,000; AID 651658;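 active = mean Tm shift, scaled 0 neutral to 100 positive control, at about 1.3% or above, every replicate too, limit read from the data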
Target sequence (Q9HCT0 whole entry, looked up): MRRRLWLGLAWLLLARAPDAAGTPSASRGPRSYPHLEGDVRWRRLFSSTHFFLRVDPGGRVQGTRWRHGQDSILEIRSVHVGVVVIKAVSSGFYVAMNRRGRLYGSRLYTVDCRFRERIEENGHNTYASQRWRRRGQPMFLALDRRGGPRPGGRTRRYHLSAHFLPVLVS
KLK7 zymogen act: activates the human kallikrein-7 zymogen. activation, % at 7 µM. AID 652039. purified proKLK7, EDANS-DABCYL substrate fluorescence; 100% is mature enzyme control, 0% vehicle. hit rate 0.9% among 370,000;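 active = activation above the mean of all tested compounds plus 3 SD, computed per campaign excluding outliers beyond control limits, cut at about 13% in these data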
Target sequence (P49862 whole entry, looked up): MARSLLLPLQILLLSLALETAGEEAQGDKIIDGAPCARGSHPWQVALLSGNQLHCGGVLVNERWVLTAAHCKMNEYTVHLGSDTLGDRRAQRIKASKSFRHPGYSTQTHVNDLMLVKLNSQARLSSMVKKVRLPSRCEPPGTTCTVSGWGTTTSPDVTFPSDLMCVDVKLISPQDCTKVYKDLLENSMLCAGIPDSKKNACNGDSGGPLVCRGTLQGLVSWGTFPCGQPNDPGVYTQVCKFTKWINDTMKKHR
ADAM10 confirm: confirmation of inhibitors of human ADAM10; shares compounds with ADAM10 inh; ADAM10 QFRET peptide cleavage, EDANS fluorescence; inhibition, % at 6.95 µM; hit rate 1% among 2,100;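 active = inhibition above about 20% chosen separately for each screening run, limit read from the data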
ADAM17 ctr: counter-screen for ADAM10 exosite inhibitors: inhibitors of human ADAM17; inhibition, % at 6.95 µM; shares compounds with ADAM10 inh; ADAM17 QFRET peptide cleavage, EDANS fluorescence; hit rate 0.5% among 2,100; AID 743214;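 active = mean triplicate inhibition above the solvent-only control wells' mean plus 3 SD, cut at about 12% in these data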
Numbers stand for hits; 0 = inactive; - = not tested or not shown. Rows were chosen to be rich in hits. Some 3.8% of all compounds tested hit in one or more screens of this group.

SMILES	ADAM17 inh	ADAM10 inh	rRNA inh HTS	FGF22 binding	KLK7 zymogen act	ADAM10 confirm	ADAM17 ctr
CCOC(=O)[C@@]12CCCC=C1N(CCc1ccc(Cl)cc1)C(=O)[C@H]2CC(=O)NCCCCc1ccccc1	0	0	-	-	0	-	-
CCOc1ccc(CNC(=S)N/N=C\c2ccc([N+](=O)[O-])cc2)cc1	0	0	-	-	0	-	-
COc1ccc(NC(=O)c2ccccc2)cc1	0	0	0	0	0	-	-
C[C@@H](NC(=O)C[C@H]1CC[C@H]2[C@@H](COC[C@H](O)CN2C(=O)Nc2cc(Cl)cc(Cl)c2)O1)c1ccccc1	-	-	0	0	-	-	-
COc1ccc(C)c2sc(N(CCCN(C)C)C(=O)c3ccc(S(=O)(=O)N4CCc5ccccc5C4)cc3)nc12	0	30.8	0	0	0	21.2	0
COC(=O)CCC(=O)Nc1sc(Cc2ccccc2)c(C)c1C(N)=O	0	0	0	0	0	-	-
CCOc1ccc2nc(N(CCCN(C)C)C(=O)c3ccc4c(c3)CCCC4)sc2c1	0	0	0	0	0	-	-
CC(C)C[C@H](NC(=O)c1[nH]cnc1C(=O)Nc1ccc(CNC(=O)OC(C)(C)C)cc1)C(=O)OC(C)(C)C	9.1	25.4	0	0	0	25.4	0
Cc1c(C2(O)CCCCC2)[nH]c2ccc(C(F)(F)F)cc12	0	20.2	0	0	0	0	0
CN(C)C(=O)c1cccc(-c2ccc3c(c2)[C@@H]2[C@@H](CCN2C(=O)c2cccnc2)[C@@H](CO)N3)c1	-	-	0	0	-	-	-
Cc1cccc(N=Nc2c(C)nn(-c3ccccc3)c2N)c1C	0	23.1	0	0	0	0	0
CC(C)(C)NC(=O)NC(=O)COc1ccc(Br)cc1Br	0	20.2	-	0	0	0	0
Cc1ccc(Cn2cc(CN3[C@H](c4ccccc4)COc4cc(Br)ccc4S3(=O)=O)nn2)cc1	0	20.6	-	-	0	0	0
O=C(NCc1ccc(F)cc1)c1ccc(S(=O)(=O)Nc2cccc(C(F)(F)F)c2)cc1	0	26.6	-	-	0	0	0
CC(C)NC(=O)N(C)C[C@@H]1Oc2ccc(N)cc2C(=O)N(C)C[C@H]1C	-	-	0	-	-	-	-
Nc1c(Cl)cc(-c2csc(N3CCCC3c3nc4cc(Cl)c(Cl)cc4n3CCCO)n2)cc1Cl (stereo unspecified)	0	0	0	0	0	-	-
COc1ccc(Cl)cc1NC(=O)CN(C)C(=O)CN1C(=O)NC(C)(c2ccc3ccccc3c2)C1=O (stereo unspecified)	0	27.3	-	0	0	0	0
CCCC(=O)N1CC2(CCN(C(=O)CC3CC3)CC2)c2c(n(C)c3cc(OC)ccc23)[C@H]1CO	-	-	0	-	-	-	-
O=C(Nc1ccccc1)N[C@@H]1CC[C@H](CCNS(=O)(=O)c2cccc(F)c2)O[C@H]1CO	-	-	0	0	-	-	-
COc1cccc(/C=N/NC(=O)C(=O)N/N=C/c2cccc(OC)c2OC)c1OC	0	0	0	0	0	-	-
COC(=O)c1cc2c(s1)-c1cc(F)ccc1OC2	0	0	0	0	0	-	-
Cc1ccc(Nc2c([N+](=O)[O-])cc(C(=O)N3CC(=O)Nc4ccccc43)cc2[N+](=O)[O-])c(C)c1	0	20.4	-	-	0	0	0
Cc1ccc(N2CC(C(=O)Nc3nnc(SCC(N)=O)s3)CC2=O)cc1 (stereo unspecified)	0	80.6	0	0	0	0	0
COc1ccc(Cl)cc1NC(=O)CN(C)C(=O)c1sc2ccccc2c1Cl	0	23.5	0	0	0	0	0
Fc1ccc(CNCc2ccco2)cc1	0	19.8	0	0	0	0	0
SMILES	ADAM17 inh	ADAM10 inh	rRNA inh HTS	FGF22 binding	KLK7 zymogen act	ADAM10 confirm	ADAM17 ctr
CNC[C@H]1Oc2cc(C#CC(C)(C)O)ccc2S(=O)(=O)N([C@H](C)CO)C[C@@H]1C	-	-	0	0	-	-	-
COc1ccc2c3c(n(C)c2c1)[C@H](CO)N(S(C)(=O)=O)CC31CCN(C(=O)CN(C)C)CC1	-	-	0	-	-	-	-
C/C=C/c1ccc([C@@H]2[C@H](CO)N(CC3CC3)C23CN(S(=O)(=O)CC)C3)cc1	-	-	0	-	-	-	-
Cc1cc(C)nc(N/N=C/c2ccccc2OCc2ccc([N+](=O)[O-])cc2)n1	0	27.6	-	-	0	0	0
CCCn1c(N)c(N(CCOC)C(=O)c2ccc(-c3ccccc3)cc2)c(=O)[nH]c1=O	0	0	0	0	0	-	-
COc1cccc(C(=O)Nc2ccc3c(c2)OC[C@@H](C)NC[C@@H](C)[C@H](OC)CN(C)C3=O)c1	-	-	0	0	-	-	-
Nc1nc(Cl)cc(N2CCC(c3cc(-c4ccc(Cl)cc4)n[nH]3)CC2)n1	0	32.4	0	0	0	0	0
O=C(Nc1ccccc1C(F)(F)F)c1ccc(F)c(S(=O)(=O)N2CCOCC2)c1	0	22.3	-	-	0	0	0
Cn1nnc(NC(=O)c2ccc(C(C)(C)C)cc2)n1	0	34.5	-	-	0	0	0
Cc1cc(Br)c2c(c1)/C(=C/C(=O)c1cccs1)C(=O)N2	0	20.1	0	0	0	0	0
O=[N+]([O-])c1ccc(N/N=C/c2cccc(O)c2O)c(S(=O)(=O)N2CCOCC2)c1	0	30.4	0	0	0	0	0
O=C(Nc1cccnc1)c1ccc(N2CCCC2)c([N+](=O)[O-])c1	0	0	0	0	0	-	-
Cc1cccc(NC(=O)c2ccc(C3SCC(=O)N3CCc3ccccc3)cc2)c1C (stereo unspecified)	0	21.5	-	-	0	0	0
COc1ccc(Cl)cc1NC(=O)CN(C)C(=O)CN1C(=O)NC(C)(C)C1=O	0	0	0	0	0	-	-
Cc1ccc(S(=O)(=O)C(C#N)c2nc3ccccc3nc2OCCO)cc1 (stereo unspecified)	0	0	0	0	0	-	-
Oc1ccc(-c2csc(Nc3ncccn3)n2)c(O)c1	0	0	0	0	0	-	-
O=S(=O)(N[C@H]1CC[C@H](CCn2cc(-c3ccccn3)nn2)O[C@@H]1CO)c1cccc(Cl)c1	-	-	0	0	-	-	-
C/C(=N\NC(=S)NCc1ccccc1)c1cccc(Br)c1	0	21.4	0	0	0	0	0
O=C(C[C@@H]1C[C@@H]2c3cc(NC(=O)Cc4ccncc4)ccc3O[C@@H]2[C@@H](CO)O1)NCc1ccccn1	-	-	0	-	-	-	-
Cc1cccc(C2=NN(c3ccc(Br)cc3)[C@@H](C(=O)N3CCOC3=O)[C@@H]2C)c1	0	0	0	0	0	-	-
Nc1cc(OC(=O)c2ccco2)nn1S(=O)(=O)c1ccc(F)cc1	0	60.1	-	-	0	0	0
